B1: ENSMUSG00000061578.707|Ksr2|13:17 (ssRNA)
RNA: GGGAGUUCUACAGUCCGACGAUCGCUUCGAUAUCCGCAUGCUACCUGUAGUCUCUACACACAUCUUCUUCUAAGACCACUAAUAACACCGCCUUUCUCCUUGAUCCGGGCCUCAGACCUCUUCAGAGAUUCUUUCUCUGAAUGUACGUGGGGGACUCCAACAGAUGUUGGGAGAAGACUCAAUAUGAGCAUACGGGGUCAUUGUUCAAUCCUGUAUCAAGACCUUGGAGUUGUCUAAGGCUGUGGGUUUUAAAUACCUGCUGCAGGCCUCCCAUCUCUGGCUCUUUGUUUCCACUCUGGCCCACUCUUGCGGUCGCACUAGUGUGGAAUUCUCGGGUGUCAAGG
B2: ENSMUSG00000061578.929|Ksr2|22:26 (ssRNA)
RNA: GGGAGUUCUACAGUCCGACGAUCGCUUCGAUAUCCGCAUGCUACAAGGGUGUUUAGAGUAGGCACACACGAAGUAUCAAUAAGGUUAUUGAGAUGAGGAUUUAGAAAGAUCCAUGUAUAAAAGGUCUAGAAGGAUGAAGAUCUAAAACAAGAAGACUGCAUGUUAACGCUCCUGCCACUGUUGCCCCUUCCUUUACCCUUGGCAGACAUUGCUAAUCAAUCUCAGCACAGUUUCCAACCACAGUCAUAGAACAUUUGCCACAAAGGCCCUGGAUGUGACUAUAUGUGCUGAGAAGGGAAGGUACUCUUGCGGUCGCACUAGUGUGGAAUUCUCGGGUGUCAAGG
B3: ENSMUSG00000028439.103|Fam219a (ssRNA)
RNA: GGGAGUUCUACAGUCCGACGAUCGCUUCGAUAUCCGCAUGCUAAUACCUAUUUGUGUUUUCCCCUCAUCUCCAGAUGGGAAGCCUGGCAGCGCUGUCCAAAGGGAUACUGUCUCUCCAUUAGAUAACUCCUUCCACUGUCUCCCUCCCCCGCUUUCUUACUUUCUGAGGGUUGGGAAGGUAAGAUGGGCCUUAGAGAGAAGCCAGGUUUGGGGAUGGUAUGACCUGUUCUCACCGGUCUCUAACCAGUGCAUCUGUCUCUCUGCCUCAUCCCCACACCGCCCUGCCACCCCCAGUCUUCUGUCCUCUUGCGGUCGCACUAGUGUGGAAUUCUCGGGUGUCAAGG
B4: ENSMUSG00000028439.89|Fam219a|94:98 (ssRNA)
RNA: GGGAGUUCUACAGUCCGACGAUCGCUUCGAUAUCCGCAUGCUAGGGUUUUGAGAAGAAAAGGAUCCAAGCAAUGGGGGCAGUUCUCACACCUCAGAGCCCCUCUCCCCAAACCCUGUGCCAGCCCAUAUACCUAUUACACAUUUCCCCUCAUCUCCAGAUGGGAAGCCUGGCAGCGCUGUCCAAAGGGAUACUGUCUCUCCAUUAGAUAACUCCUUCCACUGUCUCCCUCCCCCGCUUUCUUACUUUCUGAGGGUUGGGAAGGUAAGAUGGGCCUUAGAGAGAAGCCAGGUUUGGGGAUGGUACUCUUGCGGUCGCACUAGUGUGGAAUUCUCGGGUGUCAAGG
B5: ENSMUSG00000029636.86|Wasf3 (ssRNA)
RNA: GGGAGUUCUACAGUCCGACGAUCGCUUCGAUAUCCGCAUGCUAUUCCUGUUUCUUCCCUUUGCAAAUUGAAUUCCAGGUAGAUAUGGUUGUAGAGGGGAAAGUUUAACAAAUCAGAAUGAAAUGUUUGUCUGUUUGCACACUGGGCCUGGUGGCCUCCAAGGAAAUGUGUACGAUCGUUUGCUUUCUCUAUCUUGGCGCUUGCAACCGAGAGCGGCCAUUUUUAUGAGGGGAGCCCUGUGGGUACUCAUGUGGAAAGUGCCCACUGACUUUGGCAGAUGGAGUUCACUUUCAUGGCUAGCCCUCUCUUGCGGUCGCACUAGUGUGGAAUUCUCGGGUGUCAAGG
B6: ENSMUSG00000061578.638|Ksr2 (ssRNA)
RNA: GGGAGUUCUACAGUCCGACGAUCGCUUCGAUAUCCGCAUGCUAAGGAAUGGUGCUAGCUAGGGUGUGAGCCAAGCCCUUGAGGCUACUGUGAGUUAUGAGAUGUGUCCAACCCUCAGCCCACAGACUGCAUAUGCCCCAGGACAGCUGUGAAGGUGACCCAAUACAAAAUCGUAAACUAACUUAAAACCAUUAAGGGUUUUUGUUUUGUUGUUGUUUGCUGGCUUUUUGUUUUUUGGGUUGGUUUUCUUUUUCUUUCUUUCUUUUUUUUUUUUUUUUCCAACUCAAGUGUGAACUUUGUUGAUCUCUUGCGGUCGCACUAGUGUGGAAUUCUCGGGUGUCAAGG
B7: ENSMUSG00000028439.326|Fam219a (ssRNA)
RNA: GGGAGUUCUACAGUCCGACGAUCGCUUCGAUAUCCGCAUGCUAAGAUCCUAAUUAGAUAAGAAAAUGCCAAGGGAGGCAAGCCAGAGAAAGCAUCUGCAGGGGCCACAGGCCCAUGGUGGCCCCAUCUGAGCCCCCUCUCCCACCCCAGUUCGCAUCCCCACCACUCAUCAUCUGGGCCCCAACGCUAGAACUCCCCCCACCGCAUCCCCACUGGGCUCUUUGACUCACCCUUCUAGAACAUGGGUGCCUCCUCUCUUUAGACUGCUGCCUUUGCCUCUGACUUCCUGUGGGAUUGAGAGCCACUCUUGCGGUCGCACUAGUGUGGAAUUCUCGGGUGUCAAGG
B8: ENSMUSG00000061578.1149|Ksr2 (ssRNA)
RNA: GGGAGUUCUACAGUCCGACGAUCGCUUCGAUAUCCGCAUGCUAAAUGGCCCAGAAUUAUAGAGGACAGAGGAGAAGGUGGGCAUUGCAAGAUGCUGGAGCUUGGAAAGCAUGGUGGAAUUUGAUACACAUGAUCACCAAGCACCACCCGGGGAAGAAACUGGGUCACUGAGUCACUGGGUCACUCUGUUCCCUGAAGGCCCACCAACCACAUCCGCAUCCUACCUAGGGUGGAACUUUGACUGUCCUCGGGUGUCUCUGCUGUAUAUAGGCCAGUCACAAGCCCUUCUAAAAGCCUGCUCUUGCUCUUGCGGUCGCACUAGUGUGGAAUUCUCGGGUGUCAAGG

Whole data set: some 9,900 sequences, median “r (bound/input frequency ratio)” near 0.7, cut for the highest 2% near 6.5. This excerpt belongs to a sample that is enriched for the highest values.

The target of the experiment is TDP-43 (Homo sapiens, UniProt Q13148 1-414). Nature of the experiment: RNA Bind-n-Seq with designed 260-mer pool; 25 mM Tris-HCl, 150 mM KCl, 3 mM MgCl2, BSA (printed 500 mg/mL), 20 units/mL SUPERase IN; pH not stated; 500 nM RNA pool, 1 h, 4 C; TDP-43 5, 50, 500 nM; high values mean tight binding. The following applies: protein: recombinant; tags: SBP (GST cleaved off with PreScission; pGEX-GST-SBP). Put shortly: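 Streptavidin beads captured recombinant SBP-tagged TDP-43 at 5, 50 or 500 nM, and the beads were incubated for 1 h at 4 °C with 500 nM of an in vitro-transcribed pool of 260-nt 3′ UTR oligos in 25 mM Tris-HCl, 150 mM KCl, 3 mM MgCl2, BSA and SUPERase IN. After washing, bound RNA was eluted with biotin, reverse transcribed, PCR-amplified and sequenced. Binding is reported as R, the mapped-read-normalized abundance of each oligo in the bound sample divided by its abundance in the input. Two independent protein batches served as duplicates.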
TDP-43, sequence (Q13148 whole entry): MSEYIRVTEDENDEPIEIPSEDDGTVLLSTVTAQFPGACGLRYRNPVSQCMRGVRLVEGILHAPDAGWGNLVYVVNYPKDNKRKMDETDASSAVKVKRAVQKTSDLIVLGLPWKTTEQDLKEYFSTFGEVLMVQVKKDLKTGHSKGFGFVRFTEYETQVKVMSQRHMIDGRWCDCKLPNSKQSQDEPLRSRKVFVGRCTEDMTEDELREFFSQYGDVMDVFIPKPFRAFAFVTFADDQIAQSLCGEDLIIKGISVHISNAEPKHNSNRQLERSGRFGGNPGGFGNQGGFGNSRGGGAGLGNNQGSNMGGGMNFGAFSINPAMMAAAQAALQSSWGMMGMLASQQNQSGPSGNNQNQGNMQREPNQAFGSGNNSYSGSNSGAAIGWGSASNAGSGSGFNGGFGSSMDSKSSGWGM
Consider B1, for which the binding signal is 0.284 R (bound/input frequency ratio). Regarding B2, the binding signal was 1.18 R (bound/input frequency ratio). For the molecule B3, the binding signal was 0.421 R (bound/input frequency ratio). In the case of B4, the binding signal was 0.538 R (bound/input frequency ratio).

As for B5, the binding signal is 3.02 R (bound/input frequency ratio). B6: the binding signal was 0.297 R (bound/input frequency ratio). Under B7 stands 1.54 R (bound/input frequency ratio); under B8, 0.863 R (bound/input frequency ratio).

The values are drawn from publication PMC12864922, “TDP-43 directly inhibits mRNA accumulation in neurites through modulation of mRNA stability”.
